Shown is part of a subset that was picked to be rich in hits.
HT1080-NT tox – kills 2HG-producing HT-1080-NT fibrosarcoma cells; HT-1080-NT fibrosarcoma viability, CellTiter-Glo ATP luminescence, 48 h; Potency, µM (series often up to 46.1 µM), inactives show top-dose activity, negative = less viability, most hits filed as cytotoxic; actives 1.6% (n = 360,000); AID 686970;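 note: NT is the 2HG producing partner of a matched IDH1 knockdown line; potency is the fitted concentration of half-maximal effect; 0% = DMSO-treated cells and -100% = media-only wells without cells; nearly all actives have a fitted effect of over 55% in size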
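Viability by CellTiter-Glo luminescence after 48 h compound exposure at 37C of HT-1080-NT cells (750/well, RPMI, 5% FBS). % activity scaled between DMSO wells and medium-only wells, then curve-fitted and categorized by curve class.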
IL-1B inflam inh – inhibitors of inflammasome signaling (IL-1 beta secretion). actives 4.7% (n = 360,000). THP-1 LPS/ATP IL-1B secretion, AlphaLISA, 16 h; active compounds read low. activity change, % at 57.5 µM. AID 743279; in the data active = activity change below about -50%; inconclusive = mostly about -30% to -49%
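THP-1 cells pretreated 1 hr with compounds (up to 57.5 uM final), then stimulated with LPS (250 ng/mL final) plus ATP (1.25 mM final); secreted IL-1B measured by AlphaLISA after 16 hr, decreased signal indicating inhibition.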
DT40 TDP1 CPT – growth inhibition of DT40 Tdp1-/-;hTDP1 cells with camptothecin (screen for TDP1 inhibitors) | AID 686979 | actives 12% (n = 420,000) | Potency, µM (doses to about 46.2 µM), for inactives: top-dose activity change, negative = growth inhibition, usual class: inhibitors | chicken DT40 Tdp1-/-;hTDP1 cells + 20 nM CPT, ATP luminescence, 48 h; note: potency is the fitted concentration of half-maximal effect; nearly all actives have a fitted effect of over 55% in size
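Chicken DT40 Tdp1-/- cells stably complemented with human TDP1 were seeded at 400 cells/well in medium containing 20 nM camptothecin, exposed to pin-transferred compounds, and grown at 37 °C for at least 48 hr. Viability was read as ATP luminescence.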
12-LOX inh – inhibitors of human 12S-lipoxygenase ALOX12. P18054. purified 12hLO, xylenol orange hydroperoxide absorbance. Potency, µM (doses to about 108 µM), without a hit: at the highest dose activity change, negative = inhibition, usual class: inhibitors. AID 1671190. actives 1.1% (n = 580,000); note: potency is the fitted concentration of half-maximal effect
Target sequence (P18054 whole entry, looked up): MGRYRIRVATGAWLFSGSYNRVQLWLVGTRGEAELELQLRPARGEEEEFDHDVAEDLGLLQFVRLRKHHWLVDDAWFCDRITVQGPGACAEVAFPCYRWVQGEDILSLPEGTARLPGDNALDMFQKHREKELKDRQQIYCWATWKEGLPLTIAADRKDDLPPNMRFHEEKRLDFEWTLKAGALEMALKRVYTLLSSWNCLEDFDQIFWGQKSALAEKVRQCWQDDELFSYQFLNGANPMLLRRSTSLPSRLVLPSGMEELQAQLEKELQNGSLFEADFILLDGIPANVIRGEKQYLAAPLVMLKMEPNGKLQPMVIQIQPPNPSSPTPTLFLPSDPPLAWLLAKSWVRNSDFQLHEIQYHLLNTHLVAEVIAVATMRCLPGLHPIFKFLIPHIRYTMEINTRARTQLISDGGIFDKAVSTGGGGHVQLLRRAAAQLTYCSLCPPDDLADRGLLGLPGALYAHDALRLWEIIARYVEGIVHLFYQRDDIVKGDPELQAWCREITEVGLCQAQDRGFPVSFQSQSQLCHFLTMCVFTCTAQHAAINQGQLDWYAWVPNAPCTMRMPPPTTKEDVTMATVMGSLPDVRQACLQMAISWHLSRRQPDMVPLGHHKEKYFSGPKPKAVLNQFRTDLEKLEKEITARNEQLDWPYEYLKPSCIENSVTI
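Purified human 12hLO (150 nM final) in 25 mM Hepes, 0.01% Triton X-100, pH 7.0 was preincubated 15 min at room temperature with compound. Then 40 uM arachidonic acid was added, 30 min. Hydroperoxide was read by Fe-XO absorbance ratio 573/405 nm.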
TDP1 cell noCPT – qHTS for Inhibitors of human tyrosyl-DNA phosphodiesterase 1 (TDP1): qHTS in cells in absence of CPT; DT40 Tdp1-/- hTDP1 cells, no CPT, ATP luminescence, 48 h; actives 15% (n = 420,000); Potency, µM (doses to about 46.2 µM), inactives show at the highest dose activity change, negative = growth inhibition, most hits filed as inhibitors; note: potency is the fitted concentration of half-maximal effect; nearly all actives have a fitted effect of over 55% in size
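Chicken DT40 Tdp1-/- cells complemented with human TDP1, screened without camptothecin (DMSO vehicle only), 400 cells/well. Compounds pin-transferred, cells incubated at 37 °C for at least 48 hr. Growth read as ATP-dependent luminescence (CellTiter-Glo, 30 min at RT).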
HT1080 IDH1KD tx – kills HT-1080 cells with IDH1 knockdown; Potency, µM (highest dose often 46.1 µM), without a hit: at the top dose activity, negative = toxicity, hits mostly cytotoxic; HT-1080 IDH1 knockdown viability, ATP luminescence, 48 h; actives 2% (n = 360,000);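 note: potency is the fitted concentration of half-maximal effect; 0% = DMSO wells and -100% = cell-free medium wells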
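HT-1080-IDH1KD cells (IDH1 knocked down), 750/well in RPMI with 5% FBS, treated with compound 48 h at 37 degrees C. Viability by CellTiter-Glo luminescence, normalised to DMSO and no-cell wells; concentration-response curves classed.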
Numbers without * were called inactive; [ ] = another dose, or the depositor's remark. Unless noted, calls come from the whole dose curve; as a rule, active = well fitted curve in the direction sought with a large enough effect; inconclusive = small, poorly fitted or top-dose-only effect, or another doubt; inactive = no such curve, though single readings can be large; an effect the other way counts as inactive or inconclusive. Unless noted, % is set by controls: 0 for no effect and ±100 for the full control effect.

What do the screens show for `CCn1c(=O)n(CC)c2cc(N3CCCC3)c(NC(=O)c3ccccc3C)cc21`?
HT1080-NT tox: 6%; IL-1B inflam inh: 8; DT40 TDP1 CPT: 16µM*; 12-LOX inh: 4%; TDP1 cell noCPT: 21µM*; HT1080 IDH1KD tx: -16%

Results for CCOC(=O)c1cc(-c2ccccc2)n(CCC(=O)NCCc2ccc(OC)c(OC)c2)c1C ?
DT40 TDP1 CPT: 21µM*; 12-LOX inh: -16%; TDP1 cell noCPT: 23µM*

What do the screens show for `CC1(C)CC(CCNC(=O)CCl)(c2ccccc2)CCO1` (configuration not stated)?
HT1080-NT tox: -2%; IL-1B inflam inh: -4; DT40 TDP1 CPT: 1%; 12-LOX inh: -1%; TDP1 cell noCPT: 5%; HT1080 IDH1KD tx: -6%

How did CNC(=O)NC(=O)CN1CCOC(c2ccc(F)cc2)C1 (configuration not stated) do in these assays?
12-LOX inh: 39%

What do the screens show for `Cc1c([N+](=O)[O-])cnc2ccccc12`?
DT40 TDP1 CPT: -10%; TDP1 cell noCPT: inconclusive

Results for CC(C)N1CCc2c(sc(NC(=S)NC(=O)c3ccccc3)c2C#N)C1 ?
HT1080-NT tox: -20%; IL-1B inflam inh: 26; DT40 TDP1 CPT: -5%; 12-LOX inh: inconclusive; TDP1 cell noCPT: inconclusive; HT1080 IDH1KD tx: -4%

How did CCc1ccc2c(c1)c1nnc(NN)nc1n2CC do in these assays?
HT1080-NT tox: -15%; IL-1B inflam inh: -2; DT40 TDP1 CPT: inconclusive; 12-LOX inh: 153%; TDP1 cell noCPT: 18µM*; HT1080 IDH1KD tx: -10%

How did COc1ccc(-c2nc3c(C)cc(Br)cn3c2CC2CCCCC2)cc1OC do in these assays?
HT1080-NT tox: inconclusive; IL-1B inflam inh: 4; DT40 TDP1 CPT: inconclusive; 12-LOX inh: 7.1µM*; TDP1 cell noCPT: inconclusive; HT1080 IDH1KD tx: inconclusive

Results for CC1CCN(S(=O)(=O)c2ccc3c(c2)oc(=O)n3CC(=O)NCc2ccc(F)cc2)CC1 ?
DT40 TDP1 CPT: 12µM*; 12-LOX inh: -23%; TDP1 cell noCPT: 8.2µM*

How did COc1cc(NC(=O)CSc2nc(-c3ccco3)cc(C(F)(F)F)n2)cc(OC)c1OC do in these assays?
DT40 TDP1 CPT: 3.7µM*; 12-LOX inh: inconclusive; TDP1 cell noCPT: 5.2µM*

Results for COc1ccccc1C1C2=C(CC(C)(C)CC2=O)Nc2ccccc2N1C(C)=O (configuration not stated) ?
12-LOX inh: 3%

Results for Cc1ccn2c(=O)c(NC(=O)c3cccc([N+](=O)[O-])c3C)c(C)nc2c1 ?
DT40 TDP1 CPT: 15µM*; 12-LOX inh: -26%; TDP1 cell noCPT: 18µM*

How did Cc1ccc(C(=O)Nc2ccc(Br)c(C(F)(F)F)c2)cc1 do in these assays?
HT1080-NT tox: -26%; IL-1B inflam inh: inconclusive; DT40 TDP1 CPT: inconclusive; 12-LOX inh: -12%; TDP1 cell noCPT: 23µM*; HT1080 IDH1KD tx: inconclusive

Results for CCc1nnc(NC(=O)C(NS(=O)(=O)c2ccc3c(c2)OCCO3)C(C)C)s1 (configuration not stated) ?
HT1080-NT tox: -1%; IL-1B inflam inh: 8; DT40 TDP1 CPT: -24%; 12-LOX inh: 35µM*; TDP1 cell noCPT: -23%; HT1080 IDH1KD tx: -9%

Results for O=C(NCCc1ccccc1)c1cnc2c(c1)N([S+](=O)([O-])c1cccnc1)CCC2 ?
12-LOX inh: -9%[176 µM]

How did CCCNC(=O)N(C1CCOCC1)C1CCN(C(=O)c2nn(C)c3ccccc23)CC1 do in these assays?
12-LOX inh: 53%

Results for Cc1nn(C)c2nc(NCCCN3CCNC(=O)C3)sc12 ?
12-LOX inh: -2%

How did Cc1nn(CCC#N)c(N)c1C1(O)C(=O)Nc2c(Cl)cc(Cl)cc21 (configuration not stated) do in these assays?
HT1080-NT tox: -10%; IL-1B inflam inh: 134; DT40 TDP1 CPT: 16µM*; 12-LOX inh: 9%; TDP1 cell noCPT: 3.7µM*; HT1080 IDH1KD tx: 0%

What do the screens show for `COc1cccc(CN2CCc3c(cc(C(=O)Nc4ccccc4OC)n3C)C2)c1`?
12-LOX inh: 17%

Results for Cc1cccc(OC(C)C(=O)Nc2nc(-c3ccncc3)cs2)c1 (configuration not stated) ?
HT1080-NT tox: -21%; IL-1B inflam inh: 61; DT40 TDP1 CPT: inconclusive; 12-LOX inh: inconclusive; TDP1 cell noCPT: 23µM*; HT1080 IDH1KD tx: -25%

How did Cc1cc2c(cc1C)-n1nnnc1C(N(C)CCc1ccccc1)C(=O)N2 (configuration not stated) do in these assays?
HT1080-NT tox: -1%; IL-1B inflam inh: 20; DT40 TDP1 CPT: 23µM*; 12-LOX inh: inconclusive; TDP1 cell noCPT: 15µM*; HT1080 IDH1KD tx: -7%

How did COC(=O)c1ccc2nc(-c3ccc(F)cc3)c(Cc3ccccc3)n2c1 do in these assays?
HT1080-NT tox: 8%; IL-1B inflam inh: 1; DT40 TDP1 CPT: 16µM*; 12-LOX inh: inconclusive; TDP1 cell noCPT: 23µM*; HT1080 IDH1KD tx: -1%

How did CCOC(=O)N1CCN(C(C(=O)O)c2c[nH]c3cc(Cl)ccc23)CC1 (configuration not stated) do in these assays?
12-LOX inh: -27%

What do the screens show for `CCS(=O)(=O)N1CCCc2cc(C(=O)Nc3c(C)cccc3C(C)C)ccc21`?
12-LOX inh: 0%

Results for Cc1ccc(CS(=O)Cc2ccc(C(=O)NCc3ccccc3Cl)o2)cc1 (configuration not stated) ?
HT1080-NT tox: -8%; IL-1B inflam inh: -24; DT40 TDP1 CPT: inconclusive; 12-LOX inh: inconclusive; TDP1 cell noCPT: inconclusive; HT1080 IDH1KD tx: -2%

How did COc1cccc(S(=O)(=O)NCc2ccc(C(=O)N3CCN(c4ccccc4OC)CC3)cc2)c1 do in these assays?
12-LOX inh: 0%
